High-throughput results: PubChem, NMMLSC
LAP4 TOR yeast: alters LAP4-GFP fluorescence in TOR pathway yeast screen. 320,000 tested, 0.34% active. S. cerevisiae LAP4-GFP multiplex, flow cytometry GFP, 3 h; median GFP as percent of DMSO wells. AID 2023. GFP response vs DMSO, % at 10 µM;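 active = GFP response vs DMSO above a set limit, about the screen mean plus 3 SD, cut at about 150% in these data; inconclusive = under 70 cell events counted for the yeast strain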
RPL19A TOR yeast: yeast TOR pathway RPL19A-GFP modulation; S. cerevisiae RPL19A-GFP strain, flow cytometry, 3 h; hits give low values; percent response vs DMSO, % at 10 µM; 330,000 tested, 0.3% active; AID 2025;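 active = percent response vs DMSO below 50%; inconclusive = fewer than 70 events counted for the yeast strain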;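 note: median channel GFP fluorescence of the barcoded RPL19A-GFP strain; lower means less RPL19A-GFP as with rapamycin TOR inhibition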
MEP2 TOR yeast: modulators of TOR pathway MEP2-GFP in S. cerevisiae. S. cerevisiae MEP2-GFP strain, flow cytometry GFP, 3 h; 100% = DMSO control level. GFP response vs DMSO, % at 10 µM. 330,000 tested, 0.51% active;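 active = GFP response versus DMSO above a set limit, roughly screen mean plus 3 SD, cut at about 180% in these data; inconclusive = fewer than 70 cells counted for a yeast strain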;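 note: median GFP fluorescence of the barcode-gated MEP2-GFP cells per well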
AGP1-GFP MLPCN: modulators of TOR pathway AGP1-GFP in S. cerevisiae; S. cerevisiae AGP1-GFP multiplex flow cytometry, 3 h; GFP as percent of DMSO wells; GFP response vs DMSO, % at 10 µM; 320,000 tested, 0.02% active;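 active = GFP response relative to DMSO above a set limit, near screen average plus 3 SD, cut at about 150% in these data; inconclusive = fewer than 70 cells counted for the yeast strain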;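 note: median GFP channel fluorescence of the gated AGP1 strain per well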
CIT2 TOR yeast: modulators of TOR pathway CIT2-GFP in S. cerevisiae; GFP response vs DMSO, % at 10 µM; AID 2029; 320,000 tested, 0.065% active; S. cerevisiae CIT2-GFP strain, flow cytometry, 3 h; 100 means same as DMSO wells;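 active = GFP response relative to DMSO above a set limit, near the screen mean plus 3 SD, cut at about 150% in these data; inconclusive = Fewer than 70 cells measured for a yeast strain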;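 note: ratio of well median GFP fluorescence to mean of DMSO wells on the plate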
Pemphigus Ab inh: blocks pemphigus antibody binding to human desmoglein-3; P32926; DSG3-coupled beads, scFv-anti-DSG3-GFP binding, flow cytometry; hits give low values; binding (percent of control), % at 10 µM; 310,000 tested, 0.48% active;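 active = binding more than 3 SD below its plate's average and above zero; inconclusive = below that plate limit but binding exactly zero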;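 note: hits lower antibody fragment binding to DSG3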
Target sequence (P32926 whole entry, looked up, the tested form may be a part): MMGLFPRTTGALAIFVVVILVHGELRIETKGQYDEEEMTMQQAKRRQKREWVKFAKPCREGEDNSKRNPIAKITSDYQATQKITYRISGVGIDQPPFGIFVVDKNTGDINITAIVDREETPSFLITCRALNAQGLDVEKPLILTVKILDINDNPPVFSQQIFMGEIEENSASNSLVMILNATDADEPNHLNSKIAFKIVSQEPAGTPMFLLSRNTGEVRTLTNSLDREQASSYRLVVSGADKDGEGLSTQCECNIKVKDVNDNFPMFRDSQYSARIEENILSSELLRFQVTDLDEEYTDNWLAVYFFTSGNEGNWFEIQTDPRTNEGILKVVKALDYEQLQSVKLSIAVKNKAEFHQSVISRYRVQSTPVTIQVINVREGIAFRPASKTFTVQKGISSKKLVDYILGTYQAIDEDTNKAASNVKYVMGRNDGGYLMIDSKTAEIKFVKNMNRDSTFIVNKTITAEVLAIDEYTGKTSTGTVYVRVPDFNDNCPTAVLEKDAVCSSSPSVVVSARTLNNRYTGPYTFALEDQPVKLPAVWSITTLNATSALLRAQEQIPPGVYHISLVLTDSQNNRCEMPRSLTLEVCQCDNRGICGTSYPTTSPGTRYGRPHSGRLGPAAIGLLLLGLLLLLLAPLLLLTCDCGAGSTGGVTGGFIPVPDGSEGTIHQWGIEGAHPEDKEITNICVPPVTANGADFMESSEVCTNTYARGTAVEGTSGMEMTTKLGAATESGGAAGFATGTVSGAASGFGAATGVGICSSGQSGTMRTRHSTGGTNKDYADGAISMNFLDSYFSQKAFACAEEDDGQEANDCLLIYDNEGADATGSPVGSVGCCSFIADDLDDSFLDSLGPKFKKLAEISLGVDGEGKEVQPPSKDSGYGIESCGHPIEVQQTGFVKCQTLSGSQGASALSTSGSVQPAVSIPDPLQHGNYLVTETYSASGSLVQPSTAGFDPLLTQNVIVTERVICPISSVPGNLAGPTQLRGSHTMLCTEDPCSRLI
LAP4-GFP pick2: second confirmation of modulators of TOR reporter LAP4-GFP in yeast; AID 2621; S. cerevisiae LAP4-GFP strain, flow cytometry GFP, 3 h; GFP response vs DMSO, % at 10 µM; shares compounds with LAP4 TOR yeast; 590 tested, 20% active;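 active = GFP signal as percent of the solvent control above about 150%, meaning raised reporter expression, limit read from the data; inconclusive = fewer than 70 cells counted in the well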
MEP2-GFP pick2: second confirmation of modulators of TOR reporter MEP2-GFP in yeast; S. cerevisiae MEP2-GFP strain, flow cytometry GFP, 3 h; 590 tested, 10% active; GFP response vs DMSO, % at 10 µM; shares compounds with LAP4 TOR yeast;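 active = GFP signal above 150% of the solvent control wells, that is a rise of more than half; inconclusive = fewer than 70 yeast cells counted in the well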;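 note: median channel GFP fluorescence of all gated yeast cells per well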
RPL19A GFP CP2: reconfirmed modulator of RPL19A-GFP TOR reporter in yeast | 590 tested, 3% active | shares compounds with LAP4 TOR yeast | GFP response vs DMSO, % at 10 µM | S. cerevisiae RPL19A-GFP strain, flow cytometry GFP, 3 h; hits give low values; 100% means same as DMSO wells | AID 2623;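 active = under 65% GFP response relative to DMSO; inconclusive = yeast strain with under 70 measured events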;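 note: median GFP channel fluorescence per well over the all cells gate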
CIT2-GFP pick2: reconfirmed modulator of CIT2-GFP TOR reporter in yeast; shares compounds with LAP4 TOR yeast; S. cerevisiae CIT2-GFP strain, flow cytometry GFP, 3 h; DMSO control wells read 100%; GFP response vs DMSO, % at 10 µM; 590 tested, 8% active;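 active = GFP response vs DMSO above about 150%, limit read from the data; inconclusive = fewer than 70 events counted for a yeast strain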;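 note: median green fluorescence per well over all gated yeast cells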
AGP1 GFP CP2: reconfirmed modulator of AGP1-GFP TOR reporter in yeast. shares compounds with LAP4 TOR yeast. S. cerevisiae AGP1-GFP strain, flow cytometry GFP, 3 h. percent response vs DMSO, % at 10 µM. 590 tested, under 10 active. AID 2643;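 active = over 150 percent of DMSO response; inconclusive = yeast strain measured with under 70 events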;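 note: median GFP channel fluorescence over all cells without mother daughter split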
Yeast autofluor: yeast s288c autofluorescence artifact, counter-screen | S. cerevisiae s288c, 520 nm autofluorescence, flow cytometry, 3 h; hits give high values; zero means same as solvent-only cells | 610 tested, under 10 active | shares compounds with LAP4 TOR yeast | fluorescence change (kMESF span) at 33 µM;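 active = fluorescence span over the dose series, or activity score, above about 33, limit read from the data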
A number is an active result. Compounds with a hit are over-represented: about 1.2% of the library has one in this group of screens.

How did O=C1C2C3C=CC(CO)(O3)C2C(=O)N1c1ccc(-c2ccccc2)cc1 (configuration not stated) do in these assays?
LAP4 TOR yeast: 263; RPL19A TOR yeast: inactive; MEP2 TOR yeast: inactive; AGP1-GFP MLPCN: inactive; CIT2 TOR yeast: inactive; Yeast autofluor: inactive

How did Cc1cccc(C)c1NC(=O)CNC(=O)CCCN1C(=O)c2cccc3cccc(c23)C1=O do in these assays?
LAP4 TOR yeast: 375; RPL19A TOR yeast: inactive; MEP2 TOR yeast: 449; AGP1-GFP MLPCN: 182; CIT2 TOR yeast: 414; Pemphigus Ab inh: inactive; LAP4-GFP pick2: inactive; MEP2-GFP pick2: inactive; RPL19A GFP CP2: inactive; CIT2-GFP pick2: inactive; AGP1 GFP CP2: inactive

Results for Cc1ccc(C)c2c(SC(C)C(=O)NCc3ccco3)nc(-c3ccccc3)nc12 (configuration not stated) ?
LAP4 TOR yeast: inactive; RPL19A TOR yeast: inactive; MEP2 TOR yeast: inactive; AGP1-GFP MLPCN: inactive; CIT2 TOR yeast: inactive; Pemphigus Ab inh: inactive

Results for COc1ccccc1/C=[N+](\[O-])C1SC(=S)N(C)C1(C)C (configuration not stated) ?
LAP4 TOR yeast: inactive; RPL19A TOR yeast: inactive; MEP2 TOR yeast: inactive; AGP1-GFP MLPCN: inactive; CIT2 TOR yeast: inactive; Pemphigus Ab inh: inactive

How did ClC(Cl)(c1nnnn1-c1ccccc1)c1nnnn1-c1ccccc1 do in these assays?
LAP4 TOR yeast: 232.1; RPL19A TOR yeast: inactive; MEP2 TOR yeast: inactive; AGP1-GFP MLPCN: inactive; CIT2 TOR yeast: inactive; Pemphigus Ab inh: 77.2; LAP4-GFP pick2: 264.5; MEP2-GFP pick2: inactive; RPL19A GFP CP2: inactive; CIT2-GFP pick2: inactive; AGP1 GFP CP2: inactive; Yeast autofluor: inactive

How did CC1=C(C)/C(=N\OS(=O)(=O)c2ccccc2)C=CC1=O do in these assays?
LAP4 TOR yeast: 254.8; RPL19A TOR yeast: inactive; MEP2 TOR yeast: inactive; AGP1-GFP MLPCN: inactive; CIT2 TOR yeast: inactive; Pemphigus Ab inh: inactive; Yeast autofluor: inactive

What do the screens show for `O=C(Nc1ccccc1)C(Cl)C(=O)c1ccccc1` (configuration not stated)?
LAP4 TOR yeast: inactive; RPL19A TOR yeast: inactive; MEP2 TOR yeast: inactive; AGP1-GFP MLPCN: inactive; CIT2 TOR yeast: inactive; Pemphigus Ab inh: inactive; LAP4-GFP pick2: inactive; MEP2-GFP pick2: inactive; RPL19A GFP CP2: inactive; CIT2-GFP pick2: inactive; AGP1 GFP CP2: inactive

How did Nc1ccc(-c2nc3nc(N)nc(N)c3nc2-c2ccc(N)cc2)cc1 do in these assays?
LAP4 TOR yeast: inactive; RPL19A TOR yeast: inactive; MEP2 TOR yeast: inactive; AGP1-GFP MLPCN: inactive; CIT2 TOR yeast: inactive; Pemphigus Ab inh: inactive

Results for Cc1ccccc1NC(=O)C(NC1CCCCC1)C(C)C (configuration not stated) ?
LAP4 TOR yeast: inactive; RPL19A TOR yeast: inactive; MEP2 TOR yeast: inactive; AGP1-GFP MLPCN: inactive; CIT2 TOR yeast: inactive; Pemphigus Ab inh: inactive; LAP4-GFP pick2: inactive; MEP2-GFP pick2: inactive; RPL19A GFP CP2: inactive; CIT2-GFP pick2: inactive; AGP1 GFP CP2: inactive

How did CCCC1C2C(=O)N(c3cccc(C)c3)C(=O)C2ON1c1ccccc1 (configuration not stated) do in these assays?
LAP4 TOR yeast: inactive; RPL19A TOR yeast: inactive; MEP2 TOR yeast: inactive; AGP1-GFP MLPCN: inactive; CIT2 TOR yeast: inactive; Pemphigus Ab inh: inactive

Results for COc1cccc(CNC(=O)c2ccc3c(c2)N(C)CCS3)c1OC ?
LAP4 TOR yeast: 258; RPL19A TOR yeast: inactive; MEP2 TOR yeast: 759; AGP1-GFP MLPCN: 154; CIT2 TOR yeast: 161; Pemphigus Ab inh: inactive; LAP4-GFP pick2: inactive; MEP2-GFP pick2: inactive; RPL19A GFP CP2: inactive; CIT2-GFP pick2: inactive; AGP1 GFP CP2: inactive

Results for CN1CCN(c2c([N+](=O)[O-])cnc3ccccc23)CC1 ?
LAP4 TOR yeast: inactive; RPL19A TOR yeast: inactive; MEP2 TOR yeast: inactive; AGP1-GFP MLPCN: inactive; CIT2 TOR yeast: inactive

How did CCCc1cc(NCc2ccccn2)n2nc(C)c(-c3ccccc3)c2n1 do in these assays?
LAP4 TOR yeast: 158; RPL19A TOR yeast: inactive; MEP2 TOR yeast: inactive; AGP1-GFP MLPCN: inactive; CIT2 TOR yeast: inactive; Pemphigus Ab inh: inactive; Yeast autofluor: inactive

What do the screens show for `CN(C)/C=C1/Sc2ccccc2C1=O`?
LAP4 TOR yeast: inactive; RPL19A TOR yeast: inactive; MEP2 TOR yeast: inactive; AGP1-GFP MLPCN: inactive; CIT2 TOR yeast: inactive

How did COCCOC(=O)c1sc2nc[nH]c(=O)c2c1C do in these assays?
LAP4 TOR yeast: inactive; RPL19A TOR yeast: inactive; MEP2 TOR yeast: inactive; AGP1-GFP MLPCN: inactive; CIT2 TOR yeast: inactive; Pemphigus Ab inh: inactive

What do the screens show for `Nc1nc2ncc(CNc3ccc(C(=O)N[C@@H](CCC(=O)O)C(=O)O)cc3)nc2c(=O)[nH]1`?
LAP4 TOR yeast: inactive; RPL19A TOR yeast: inactive; MEP2 TOR yeast: inactive; AGP1-GFP MLPCN: inactive; CIT2 TOR yeast: inactive; LAP4-GFP pick2: inactive; MEP2-GFP pick2: inactive; RPL19A GFP CP2: inactive; CIT2-GFP pick2: inactive; AGP1 GFP CP2: inactive; Yeast autofluor: inactive

What do the screens show for `O=C(O)CCC(NC(=O)c1cncc(O)c1)C(=O)O` (configuration not stated)?
LAP4 TOR yeast: inactive; RPL19A TOR yeast: inactive; MEP2 TOR yeast: inactive; AGP1-GFP MLPCN: inactive; CIT2 TOR yeast: inactive; Pemphigus Ab inh: inactive

How did Cc1ccc2nc3c(cc(C(=O)NCC4CCCO4)c(=N)n3CC3CCCO3)c(=O)n2c1 (configuration not stated) do in these assays?
LAP4 TOR yeast: inconclusive; RPL19A TOR yeast: inactive; MEP2 TOR yeast: inactive; AGP1-GFP MLPCN: inconclusive; CIT2 TOR yeast: inconclusive

How did O=[N+]([O-])c1cc(CN2CCN(c3ccccc3)CC2)c(O)c2ncccc12 do in these assays?
LAP4 TOR yeast: 153; RPL19A TOR yeast: inactive; MEP2 TOR yeast: inactive; AGP1-GFP MLPCN: inactive; Pemphigus Ab inh: inactive; Yeast autofluor: inactive

How did O=C(O)c1c2c(nc3ccc(S(=O)(=O)N4CCC(C(=O)NCc5ccccc5)CC4)cc13)CCCC2 do in these assays?
Pemphigus Ab inh: inactive
